Rows were chosen to be rich in hits. Some 20% of all compounds tested hit in one or more screens of this group.
Pf growth 96h = P. falciparum growth inhibition at 96 hours; P. falciparum luciferase reporter growth, 96 h; Potency, µM (highest dose often 28.7 µM), without a hit: at the highest dose activity change, negative = inhibition, hits mostly inhibitors; hit rate 6.9% among 320,000; AID 504834; note: potency is the fitted concentration of half-maximal effect; % is set by controls: 0 for no effect and ±100 for the full control effect
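96 h incubation, 37 C, 5% CO2, of luciferase-reporter P. falciparum-infected RBCs (2% hematocrit, 0.05% parasitemia final) with test compounds; endpoint luminescence.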
CHX counter = affects cycloheximide protein synthesis inhibition readout, counter-screen | cell reporter, cycloheximide protein synthesis inhibition counterscreen | max response, % | hit rate 12% among 300,000; in the data active = max response mostly above about 13%, no sharp cut-off; inactive = mostly below about 14%; note: read at 38.3 µM for the half of the compounds with a filed dose; 0% is about no effect
Pf growth 48h = P. falciparum growth inhibition at 48 hours (one generation). P. falciparum luciferase growth in erythrocytes, 48 h. Potency, µM (highest dose often 28.7 µM), inactives show at the top dose activity change, negative = inhibition, usual class: inhibitors. hit rate 5.9% among 310,000; note: potency is the fitted concentration of half-maximal effect; % is set by controls: 0 for no effect and ±100 for the full control effect
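Firefly luciferase activity from engineered P. falciparum reports growth; inhibitors lower the luminescent signal. Cultures contained 2% hematocrit erythrocytes at 0.1% final parasitemia.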
Shiga inhibitor = blocks Shiga toxin action in Vero cells | inhibition, % at 38.7 µM | hit rate 9.2% among 290,000 | AID 2315 | Vero cells, Shiga toxin protein synthesis inhibition reporter; in the data active = inhibition mostly above about 28%, no sharp cut-off; inactive = mostly below about 43%; note: 0% is about no effect
HCMV inh = human cytomegalovirus inhibition; HFF cells, HCMV-luciferase reporter, 72 h; active compounds read low; activity change, negative = inhibition, % at 57.5 µM; hit rate 4.5% among 410,000; AID 1259415; in the data active = activity change below about -60%; inconclusive = no clear call, values can overlap the other calls; inactive = above about -39%; note: % is set by controls: 0 for no effect and ±100 for the full control effect
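After 16 h attachment at 37C, HFF cells received test compound and HCMV-luciferase (1 PFU/cell); reporter luminescence read 72 h later, data normalized against buffer-only and known inhibitor Salinomycin.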
Starred values were filed as active, the others as inactive; i = inactive; ? = inconclusive; · = no result given; ! = a repeat was not active. Unless noted, calls come from the whole dose curve; as a rule, active = well fitted inhibition curve with a large enough effect; inconclusive = small, poorly fitted or top-dose-only effect, or another doubt; inactive = no such curve, though single readings can be large or run the other way.

SMILES	Pf growth 96h	CHX counter	Pf growth 48h	Shiga inhibitor	HCMV inh
CCc1ccc(NC(=S)N2CCN(c3cccc(OC)c3)CC2)cc1	130.8%	-0.8	1.8%	-11.3	-34.3
COc1ccc2nc(NC(=O)Cc3ccc(OC)c(S(=O)(=O)N4CCOCC4)c3)sc2c1	?	-0.8	·	19.8	11.8
OC1CCCN(C(=S)NCc2ccccc2)C1 (centres undefined)	3.29µM*	6.5	42.3%	-15.0	39.8
COc1ccc(C2=NN(C(=O)COC(=O)c3ccc(S(C)(=O)=O)c([N+](=O)[O-])c3)C(c3ccco3)C2)cc1 (centres undefined)	·	·	·	·	42.0
O=CC1=C(c2ccccc2)Oc2ccccc2O1	?	38.3*	2.0%	93.7*	-94.3*
COc1cc(/C=C2\NC(=S)NC2=O)ccc1OCc1cccc(C(=O)O)c1	34.9%	79.0*	136.3%	102.5*	44.8
O=C(/C=C/Nc1ccccc1F)c1ccc(Br)cc1	50.6%	60.8*	246.0%	87.3*	47.8
O=C(Nc1nc2ccc(F)cc2s1)C1=NN(c2ccccc2)C(=O)CC1	2.3%	35.1*	14.7%	66.7*	39.9
COc1ccc(CCNC(=O)CCC(=O)N2CCOc3ccc(Cl)cc32)cc1OC	-25.8%	-0.9	-21.0%	5.4	-1.5
C/C(=N\N=C\c1ccccc1)c1nnn(-c2nonc2N)c1C	63.4%	18.6*	43.3%	40.7	-19.2
COc1ccccc1CNCCc1ccc(F)cc1	0.0%	-3.7	·	-10.4	35.6
CCOC(=O)CCn1nc(-c2ccccc2)cc1N	27.8%	35.4*	11.5%	39.1*	-1.1
Cc1ccc(C(=O)NCCc2c[nH]c3ccccc23)s1	110.7%	51.7*	69.9%	85.4*	28.0
COc1cccc(/C=N/NC(=O)CCC(=O)Nc2ccc(Br)cc2)c1	10.1%	-1.4	8.4%	-11.9	-12.4
O=C1OC(Nc2nc(-c3ccc(F)cc3)cs2)c2ccccc21 (centres undefined)	?	7.0	?	16.2	-91.2*
Cc1cccc(N2CCN(c3ccc(NC(=O)c4ccccc4)cc3C(=O)O)CC2C)c1 (centres undefined)	·	·	·	·	-10.6
COC(=O)C1(C)NC(c2ccc(O)cc2)C2C(=O)N(c3ccc(C)cc3)C(=O)C21 (centres undefined)	4.65µM*	-1.3	30.3%	8.9	53.3
Cc1ccc(Cn2c(=O)n(C)c(=O)c3sccc32)cc1	20.4%	-1.1	86.0%	19.2	91.4
Cn1cc(SCC(=O)N2CCN(c3ccccc3)CC2)c2ccccc21	?	-8.9	·	-4.6	-84.4*
Cc1cc(N2CCOCC2)n2ncc(-c3ccccc3)c2n1	·	34.0*	55.0%	100.3*	-28.2
CCc1ccccc1NC(=S)NCC1CCN(c2ccc(OC)cc2)C1 (centres undefined)	?	0.6	11.7µM*	1.8	-21.4
Cc1cc(Cl)ccc1NC(=O)C1COc2ccccc2O1 (centres undefined)	90.3%	37.3*	202.3%	86.7*	49.5
CC(=O)NC[C@H]1O[C@@H](n2ccc(N)nc2=O)[C@H](O)[C@@H]1O	·	·	·	·	12.2
CCOc1ccccc1N1CCN(c2nc3ccccc3nc2C(C#N)C(=O)OC)CC1 (centres undefined)	?	-1.1	?	-5.5	0.3
Cc1ccc(NC(=O)COC(=O)c2ccco2)cc1C	-10.4%	·	-4.8%	·	-16.6
SMILES	Pf growth 96h	CHX counter	Pf growth 48h	Shiga inhibitor	HCMV inh
C/C(Cn1ncc(N2CCOCC2)c(Cl)c1=O)=N\O	8.4%	-1.5	22.9%	6.3	8.7
COc1ccc(-c2noc(CCCCC(=O)N3CCN(c4cc(C)ccc4C)CC3)n2)cc1	·	·	·	·	-96.3*
O=C(NCc1csc(-c2cccs2)n1)Nc1cccc(Cl)c1	?	10.9	18.2%	-13.0	-13.6
COc1ccc(-c2nn(Cc3ccccc3)cc2C(=O)N2CCN(c3ncccn3)CC2)cc1	?	·	13.1µM*	·	?
O=C(Nc1ccc(NC(=O)c2ccco2)cc1)c1cnccn1	?	25.2*	96.9%	58.4	92.3
Cc1ccc(NC(=O)c2cc(C(C)(C)C)nn2Cc2ccccc2)cc1	9.28µM*	12.0*	8.28µM*	4.3	?
CCN1CCN(c2oc(/C=C/c3ccccc3OC)nc2C#N)CC1	·	·	·	·	-16.4
Cc1ccc(NC(=S)N2CCCC2)cc1	-7.0%	27.4*	39.7%	77.2*	58.9
Cc1c(N=Cc2nc3ccccc3n2C)c(=O)n(-c2ccccc2)n1C	63.4%	49.3*	-2.0%	63.6*	57.7
COc1ccc(-c2c3c(nc4sc(C(=O)Nc5ccc(Cl)cc5)c(N)c24)CC(C)(C)CC3=O)cc1	·	·	·	·	1.6
CCOc1ccc(/C=N/NC(=O)c2[nH]ncc2Br)c(O)c1	-4.6%	34.8*	?	49.3*	-101.3*
CC(=O)OCC1(C)CN(c2ccccc2)N(C(C)=O)C1=O (centres undefined)	-2.4%	7.8	10.5%	22.5	?
Cc1ccc2c(Sc3ccc(Cl)cc3)c(C(=O)NCCC(C)C)[nH]c2c1	·	·	·	·	4.5
Cc1c(C(=O)OCCOc2ccccc2)[nH]c2c1C(=O)CC(c1ccccc1)C2 (centres undefined)	·	·	·	·	-36.7
CNc1ccccc1-c1nc2ccccc2n(C)c1=O	1.3%	7.8	2.8%	-22.2	-38.3
ClC1=C(Cl)C(Cl)(C2(Cl)C(Cl)=C(Cl)C(Cl)=C2Cl)C(Cl)=C1Cl	·	-15.5	·	-20.8	·
O=C(Cc1ccc(Cl)cc1)NCCS(=O)c1ccc(Cl)cc1 (centres undefined)	1.17µM*	-5.1	7.9%	-16.1	-18.0
Cc1sc(NC(=S)Nc2ccc(F)cc2)c(C(N)=O)c1C	0.0%	-0.9	33.8%	48.2	-30.9
COC(=O)c1ccc(CSc2nc3c([nH]c4ccccc43)c(=O)n2-c2cccc(Cl)c2)o1	·	·	·	·	4.6
Cc1ccc(O)c(/C=N/NC(=O)C2=NNC(c3ccccc3)(c3ccccc3)C2)c1	?	0.7	2.94µM*	21.0	·
CCCCNC(=O)c1cc2cccc([N+](=O)[O-])c2[nH]1	?	22.5*	2.62µM*	11.8	64.1
O=C(c1cc2cc(Cl)ccc2[nH]1)N1CCN(C(=O)c2ccco2)CC1	?	6.1	?	2.2	0.0
N#Cc1cccc(S(=O)(=O)NCC(=O)OCC(=O)c2ccc[nH]2)c1	68.8%	2.7	-9.9%	-6.6	?
CCC(C)(C)C1CCc2[nH]nc(C(=O)NCC3CC3)c2C1 (centres undefined)	?	·	?	·	-16.3
Cc1cccc2sc(NC(=O)c3ccc(Cl)s3)nc12	13.1µM*	16.3	·	-1.8	90.0
O=C(Nc1ccc(Cc2ccncc2)cc1)c1cccc([N+](=O)[O-])c1	-9.0%	23.0*	32.7%	-23.3	-20.7

Assay outcomes: PubChem, National Center for Advancing Translational Sciences (NCATS)
